Among the data in PubChem BioAssay (NCATS) are Potency values, retold here.

Results filed as inconclusive are left out. The source made the active and inactive calls. The call rests on the fitted dose curve; in most records, active means well fitted curve in the direction sought with a large enough effect; inconclusive means small, poorly fitted or top-dose-only effect, or another doubt; inactive means no such curve, though single readings can be large; an effect the other way counts as inactive or inconclusive.

A short description of test [1]: qHTS of pediatric cancer cell lines to identify multiple opportunities for drug repurposing: Confirmatory screen for NB-EBc1 cells (AID 1347115).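 Further: cells exposed to compound for 48 h before the viability read; nearly all actives have a fitted effect of over 45% in size.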 Summed up:
(§1)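 Viability after 48 h compound treatment at 37C, 500-1,000 cells/well, read as ATP luminescence with CellTiter-Glo. Primary screens used 11-point (MIPE, 0.78 nM-46 µM) or 8-point (NPC, 0.59 nM-46 µM) final concentrations; follow-up screens used 11-point dilutions.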

Test [2] in a line: qHTS of pediatric cancer cell lines to identify multiple opportunities for drug repurposing: Confirmatory screen for SJ-GBM2 cells (AID 1347116). Further: nearly all actives have a fitted effect of over 60% in size. In short, it runs like this: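 Viability measured as metabolically active cells via CellTiter-Glo luminescence following 48 hours of compound exposure, 11-point dilutions in confirmatory testing. 500-1,000 cells/well plated 5 hours before dosing; controls were DMSO and 2.3 µM bortezomib.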
(In qHTS, concentration-response curves come from the screen itself.)

The nature of test [3]: qHTS of pediatric cancer cell lines to identify multiple opportunities for drug repurposing: Confirmatory screen for BT-37 cells (AID 1347117). Further: nearly all actives have a fitted effect of over 55% in size. Summed up: as §1
Test [4] in a line: qHTS of pediatric cancer cell lines to identify multiple opportunities for drug repurposing: Confirmatory screen for TC32 cells (AID 1347118).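 Further: cells exposed to compound for 48 h before the read; nearly all actives have a fitted effect of over 65% in size.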 Summed up: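 qHTS, TC32, 48 h drug treatment, CellTiter-Glo luminescence as a proxy for metabolically active cells; primary top concentration 46 µM (MIPE 11-pt, NPC 8-pt); confirmatory 11-pt.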
Test [5] can be described thus: qHTS of pediatric cancer cell lines to identify multiple opportunities for drug repurposing: Confirmatory screen for MG 63 (6-TG R) cells (AID 1347119). Further: nearly all actives have a fitted effect of over 55% in size. In short, it runs like this: as §1
Test [6] in a line: qHTS of pediatric cancer cell lines to identify multiple opportunities for drug repurposing: Confirmatory screen for control Hh wild type fibroblast cells (AID 1347121). Further: nearly all actives have a fitted effect of over 70% in size. In short, it runs like this: as §1
Test [7] can be described thus: qHTS of pediatric cancer cell lines to identify multiple opportunities for drug repurposing: Confirmatory screen for Rh18 cells (AID 1347125). Further: nearly all actives have a fitted effect of over 55% in size. In short, it runs like this:
as §1

A short description of test [8]: qHTS of pediatric cancer cell lines to identify multiple opportunities for drug repurposing: Confirmatory screen for Rh30 cells (AID 1347126). Further: nearly all actives have a fitted effect of over 55% in size. In short, it runs like this:
as §1

A short description of test [9]: qHTS of pediatric cancer cell lines to identify multiple opportunities for drug repurposing: Confirmatory screen for Saos-2 cells (AID 1347127). Further: nearly all actives have a fitted effect of over 60% in size. In short, it runs like this: as §1
Test [10] can be described thus: qHTS of pediatric cancer cell lines to identify multiple opportunities for drug repurposing: Confirmatory screen for OHS-50 cells (AID 1347128). In short, it runs like this:
as §1

A short description of test [11]: qHTS of pediatric cancer cell lines to identify multiple opportunities for drug repurposing: Confirmatory screen for SK-N-SH cells (AID 1347129).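 Further: cells exposed to compound for 48 h before viability read; nearly all actives have a fitted effect of over 60% in size.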 In short, it runs like this: as §1
Test [12] deals with Zika virus NS2B-NS3 protease. Briefly: Primary screen GU AMC qHTS for Zika virus inhibitors (AID 1347154). Further: nearly all actives have a fitted effect of over 70% in size. In short, it runs like this:
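Unlinked Zika NS2B hydrophilic domain–NS3 protease complex at 25 nM in 10 mM Tris-HCl pH 8.0, 0.01% Tween 20, with an AMC peptide substrate. Fluorescence change (340/450 nm) over 15 min at room temperature, normalized to controls, fitted to 4-parameter Hill.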

A short description of test [13]: qHTS of pediatric cancer cell lines to identify multiple opportunities for drug repurposing: Confirmatory screen for U-2 OS cells (AID 1347122). Further: nearly all actives have a fitted effect of over 65% in size. In short, it runs like this: as §1
Test [14] can be described thus: qHTS of pediatric cancer cell lines to identify multiple opportunities for drug repurposing: Confirmatory screen for Rh41 cells (AID 1347123).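 Further: 48 h compound exposure; nearly all actives have a fitted effect of over 60% in size.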 Summed up: as §1
Test [15] is described as follows: qHTS of pediatric cancer cell lines to identify multiple opportunities for drug repurposing: Confirmatory screen for RD cells (AID 1347124).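 Further: cells exposed to compound for 48 h before viability readout; nearly all actives have a fitted effect of over 65% in size.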 Summed up: as §1
In a further test the target is Furin (Homo sapiens) (UniProt P09958). Briefly: Furin counterscreen qHTS for Zika virus inhibitors (AID 1347149). Further: nearly all actives have a fitted effect of over 70% in size. In short, it runs like this: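 Counterscreen measures cleavage of 2 microM BOC-RVRR-AMC, below its ~15 microM Km, by 5 nM full-length human furin at pH 7.0 after a 15-min compound preincubation. Inhibition derives from the 15-min fluorescence increase at 37C.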
Sequence of Furin (Homo sapiens) (P09958 whole entry, looked up): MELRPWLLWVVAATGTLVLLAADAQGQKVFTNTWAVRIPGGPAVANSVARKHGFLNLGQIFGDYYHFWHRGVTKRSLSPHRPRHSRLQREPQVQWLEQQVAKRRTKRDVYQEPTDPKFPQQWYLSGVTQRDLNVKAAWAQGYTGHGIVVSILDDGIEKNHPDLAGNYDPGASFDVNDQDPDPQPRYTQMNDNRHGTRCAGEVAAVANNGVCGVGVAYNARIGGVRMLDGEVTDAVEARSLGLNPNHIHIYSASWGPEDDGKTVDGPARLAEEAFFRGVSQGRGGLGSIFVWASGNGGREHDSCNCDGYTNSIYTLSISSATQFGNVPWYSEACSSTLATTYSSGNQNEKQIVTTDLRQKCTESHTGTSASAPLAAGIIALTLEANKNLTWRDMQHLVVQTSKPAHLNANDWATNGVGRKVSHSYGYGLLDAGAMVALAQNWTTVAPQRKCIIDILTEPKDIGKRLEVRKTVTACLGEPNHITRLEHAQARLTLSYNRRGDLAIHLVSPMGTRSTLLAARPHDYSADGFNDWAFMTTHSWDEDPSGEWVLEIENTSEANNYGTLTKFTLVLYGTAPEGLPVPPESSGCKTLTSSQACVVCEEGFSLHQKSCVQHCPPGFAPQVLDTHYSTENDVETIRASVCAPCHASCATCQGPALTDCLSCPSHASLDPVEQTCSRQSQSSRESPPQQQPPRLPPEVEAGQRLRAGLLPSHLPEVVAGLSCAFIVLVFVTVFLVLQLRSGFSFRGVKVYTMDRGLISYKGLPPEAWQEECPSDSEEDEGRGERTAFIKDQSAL
Potency means the concentration at half of the fitted maximal effect.

In the case of `CC(=O)[O][Hg][c]1ccccc1`, the Potency was 5850 nM (active) in test [1]; 1170 nM (active) in [2]; 2330 nM (active) in test [3]; 827 nM (active) in test [4]; 4140 nM (active) in test [5]; 13100 nM (active) in test [6]. Further, the Potency in test [7] was 4650 nM (active); in [8] it was 1310 nM (active); in test [9] it was 1170 nM (active); in [10] it was 5850 nM (active); in test [11] it was 2640 nM (active). The Potency result in test [12] is “inactive”.

In the case of `C[C@@H]1O[C@@H](O[C@@H]2C=C3CC[C@@H]4[C@@H](CC[C@]5(C)[C@H](c6ccc(=O)oc6)CC[C@@]45O)[C@@]3(C)CC2)[C@H](O)[C@H](O)[C@H]1O`, the Potency is 26.1 nM (active) in [1]; 58.5 nM (active) in [2]; 13.1 nM (active) in test [3]; 23.3 nM (active) in test [4]; 7.4 nM (active) in [5]; 16.5 nM (active) in test [13]. In addition, the Potency in test [14] is 16.5 nM (active); in test [15] it was 16.5 nM (active); in [8], 46.5 nM (active); in test [9] it was 185 nM (active); in [10], 16.5 nM (active). Also, the Potency result in test [12] is “inactive”.

For the compound `C[C@@H]1CC[C@@]2(OC1)O[C@H]1C[C@H]3[C@@H]4CC=C5C[C@@H](O[C@@H]6O[C@H](CO)[C@@H](O[C@@H]7O[C@@H](C)[C@H](O)[C@@H](O)[C@@H]7O)[C@H](O)[C@@H]6O[C@@H]6O[C@@H](C)[C@H](O)[C@@H](O)[C@@H]6O)CC[C@]5(C)[C@@H]4CC[C@]3(C)[C@@H]1[C@H]2C`, the Potency in [1] is 16500 nM (active); in test [3] it was 5220 nM (active); in [4] it was 4140 nM (active); in [5], 2610 nM (active); in test [6] it was 13100 nM (active); in [7], 10400 nM (active). Besides, the Potency in [8] is 4140 nM (active); in [9], 5220 nM (active); in test [10] it was 5220 nM (active); in test [11] it was 16600 nM (active). Further, the Potency entry in [12] is “inactive”.

In the case of `COc1cc2cc(c1Cl)N(C)C(=O)C[C@H](OC(=O)C(C)C)[C@]1(C)O[C@H]1[C@H](C)[C@@H]1C[C@@](O)(NC(=O)O1)[C@H](OC)C=CC=C(C)C2`, the Potency in [3] is 1 nM (active); in [4], 0.4 nM (active); in [5] it was 1 nM (active); in test [9], 26100 nM (active); in test [10] it was 11.7 nM (active). Also, the Potency result in test [6], in [8] and in test [12] was “inactive” in each case.

Turning to `CC1=C(O)C(=O)C=C2C1=CC=C1[C@@]2(C)CC[C@@]2(C)[C@@H]3C[C@](C)(C(=O)O)CC[C@]3(C)CC[C@]12C`, the Potency was 2610 nM (active) in test [1]; 2610 nM (active) in [2]; 4650 nM (active) in [3]; 1310 nM (active) in test [4]; 2330 nM (active) in [5]; 4140 nM (active) in test [6]. The Potency in test [13] is 928 nM (active); in test [14], 1470 nM (active); in test [15], 1170 nM (active); in [7] it was 2330 nM (active); in test [8], 1850 nM (active); in test [9], 3290 nM (active). Besides, the Potency in [10] is 2610 nM (active); in test [11] it was 2960 nM (active). Further, in the test with Furin (Homo sapiens), the Potency entry was “inactive”.

Turning to `CCC(=O)OC1CCC2C3CCC4=CC(=O)CC[C@@]4(C)C3CC[C@]12C` (stereo partly drawn), the Potency entry in test [1], in test [2], in test [3], in test [5], in test [6] and in [13] was “inactive” in each case. Also, the Potency result in [15], in [7], in test [8], in test [9], in test [10] and in [11] was “inactive” each time. Moreover, in test [12], the Potency result was “inactive”.

`O=C1C(I)=CC(=C(c2cc(I)c(O)c(I)c2)c2ccccc2C(=O)O)C=C1I`: the Potency result in test [1], in test [3], in [5], in test [6], in [15] and in test [7] was “inactive” throughout. Also, the Potency result in [9], in test [10] and in [11] was “inactive” throughout. Also, the Potency is 9270 nM (active) in test [14], 18700 nM (active) in the test with Furin (Homo sapiens) and 12800 nM (active) in test [12].

Consider `O=C(O)CCCOc1ccc(Cl)cc1Cl`, for which the Potency in [1] was 19400 nM (active). Besides, the Potency entry in test [3], in [6], in test [13], in test [15], in [7] and in test [8] was “inactive” throughout. In addition, the Potency entry in test [9], in test [10], in test [11] and in test [12] was “inactive” each time.

Take `Cc1ccccc1-n1c(Cn2cnc3c(N)ncnc32)nc2cccc(C)c2c1=O`: the Potency result in [1], in [2], in [3], in test [4], in [6] and in test [13] was “inactive” each time. Further, the Potency entry in [14], in test [15], in test [7], in [8], in test [9] and in test [10] was “inactive” throughout. Besides, the Potency entry in [11] and in test [12] was “inactive” throughout.

Turning to `COc1cc([C@@H]2c3cc4c(cc3[C@@H](O)C3COC(=O)C32)OCO4)cc(OC)c1O` (stereo partly drawn), the Potency in test [1] was 3690 nM (active); in test [3] it was 737 nM (active); in test [4] it was 585 nM (active); in test [5], 293 nM (active). The Potency result in [2], in test [6], in test [7], in test [8], in [9] and in [10] was “inactive” in each case. Also, the Potency result in test [11] and in test [12] was “inactive” in each case.

`Cc1c(N)nc([C@H](CC(N)=O)NC[C@@H](N)C(N)=O)nc1C(=O)N[C@H](C(=O)N[C@@H](C)[C@H](O)[C@@H](C)C(=O)N[C@@H](C(=O)NCCc1nc(-c2nc(C(=O)NCCC[S+](C)C)cs2)cs1)[C@@H](C)O)C(O[C@H]1O[C@H](CO)[C@H](O)[C@@H](O)[C@@H]1O[C@H]1O[C@H](CO)[C@@H](O)[C@H](OC(N)=O)[C@H]1O)c1cnc[nH]1` (stereo partly drawn): the Potency result in [2], in test [6], in [13], in test [14], in test [8] and in test [9] was “inactive” in each case. The Potency result in test [10] and in test [12] was “inactive” each time.

As for `CC(C)(O)C=CC(=O)[C@](C)(O)[C@H]1[C@H](O)C[C@]2(C)[C@@H]3CC=C4[C@@H](C=C(O)C(=O)C4(C)C)[C@]3(C)C(=O)C[C@@]12C`, the Potency is 3290 nM (active) in test [1]; 1650 nM (active) in test [2]; 827 nM (active) in [3]; 827 nM (active) in test [4]; 117 nM (active) in test [5]; 2610 nM (active) in test [6]. Also, the Potency in test [13] was 208 nM (active); in test [14], 208 nM (active); in [15], 465 nM (active); in test [7], 147 nM (active); in test [8], 827 nM (active); in test [9], 147 nM (active). For the same compound, the figures for the Potency in [10] and in test [11] were 1470 nM (active) and 264 nM (active), respectively. The Potency result in [12] was “inactive”.
